Experimental findings from PubChem BioAssay AID1117361 (Southern Research Institute, 2015) are described below.

Each structure is given as a SMILES string. In all, about 3,600 compounds went through this assay and about 900 (25%) were called active. No rule for the calls is given here. A selection follows. Entries with a potency or affinity are not part of this list.

The experiment has as its target Protein Tat (Human immunodeficiency virus type 1 group M subtype B (isolate HXB2)) (UniProt P04608). Nature of the experiment: inhibitors of Tat binding to TAR RNA, dose response, counter-screen for Vif-APOBEC3G degradation inhibitor project, biochemical, fluorescence polarization, FAM-labeled TAR RNA (AID 1117361). Conditions: outcome: dose series up to 100 µM unless noted; series mostly up to 100 µM.
Consider `CS(=O)(=O)c1ccc(Cl)c(NC(=O)COC(=O)COc2ccc3c(c2)CCC3)c1`, for which the result was inactive.

With `COc1ccc(CNC(=O)CN(CC2CCCO2)C(=O)CNS(=O)(=O)c2ccc(C)cc2)cc1` (configuration not stated), the outcome was inactive.

On to `COc1ccc(OC)c(/C(O)=C/C(=O)C(=O)Nc2cc(C)ccc2OC)c1`, for which the compound was called inactive.

Take `COc1ccc(OC)c(NC(=O)c2[nH]c(C)c(C(C)=O)c2C)c1`: the result was inactive.

For `COc1cccc(CNC(=O)Cn2c(=O)oc3ccccc32)c1OC`, the outcome was inactive.

Take `COc1ccc(CC(=O)OCc2cc3ccc(C)cc3[nH]c2=O)cc1`: the compound was called inactive.

Regarding `N=c1sccn1CC(=O)Nc1ccc2c(c1)CCC2`, the compound was called inactive.

For the compound `COc1ccc(OC)c(C2C(C(=O)c3cc4ccccc4o3)=C(O)C(=O)N2c2cc(C)on2)c1` (configuration not stated), the outcome was inactive.

Regarding `CCC(C)NC(=S)NNC(=O)c1ccc(C(C)(C)C)cc1` (configuration not stated), the call was inactive.

`Cc1cc2c(=Cc3ccc(N(C)C)cc3)c3ccccc3n2[n+]1C`: the outcome was inactive.

Regarding `Oc1cccc(/C=N/NC(=S)NCCN2CCOCC2)c1O`, the call was inactive.

On to `COc1cccc(C=Nc2cc(C(C)C)c(O)cc2C)c1O`, for which the compound was called inactive.

`COc1cccc(CC(NC(C)=O)C(=O)NC2CCN(S(=O)(=O)c3ccc4ccccc4c3)CC2)c1` (configuration not stated): the compound was called inactive.

For `COc1ccccc1N1CCN(CC(O)COCCOc2ccc(Br)cc2)CC1` (configuration not stated), the result was inactive.

As to `CC(=O)Nc1ccc(C(=O)Nc2cccc(-c3cnc4ccccc4n3)c2)cc1`, the result was inactive.

Regarding `Cc1ccc(NC(=O)c2ccc(Cl)c(N3C(=O)C=CC3=O)c2)cc1`, the outcome was inactive.

Take `CC(=O)Nc1ccc(N/C=C/C(=O)C(C)(C)C)cc1`: the compound was classed as inactive.

Consider `Cc1cc(C)c(C)c(OCCCOc2cccc3cccnc23)c1`, for which the result was inactive.

`Cc1nnc(SCC(=O)N2CCN(c3ccccc3)CC2)n1C1CC1`: the compound was classed as inactive.

Take `COc1ccc(/C=N/NC(=O)c2ccc3ccccc3c2)cc1OS(=O)(=O)c1ccc(NC(C)=O)cc1`: the outcome was inactive.

Take `COC(=O)c1sccc1NC(=O)c1cc(-c2ccc(C)cc2C)nc2ccccc12`: the call was inactive.

In the case of `Cc1ccc(C(=O)N/C(=C/c2cccnc2)C(=O)NCc2ccco2)cc1`, the outcome was inactive.

For the compound `O=C(CNC(=O)/C(=C\c1ccccc1)NC(=O)c1ccc(Br)cc1)OCc1ccccc1`, the outcome was inactive.

Turning to `O=C(NCC1CCCO1)c1ccc(CS(=O)(=O)Cc2ccc(F)cc2)o1` (configuration not stated), the call was inactive.

Take `Cc1cc(C(F)(F)F)n2nc(C(=O)O)c(Cl)c2n1`: the call was inactive.

`O=C1NC(=Nc2ccc(F)cc2)SC1Cc1ccc(F)cc1` (configuration not stated): the call was inactive.

`COc1ccc(NC(=O)/C(C#N)=C\c2cc(C)n(-c3ccc(Oc4ccc([N+](=O)[O-])cn4)cc3)c2C)cc1`: the outcome was inactive.

Turning to `O=C(O)c1ccc(S(=O)(=O)c2ccc([N+](=O)[O-])cc2[N+](=O)[O-])cc1`, the outcome was inactive.

For `CCCN(CCC)S(=O)(=O)c1cc(Br)cc2c1N(C(=O)CC)CC2`, the result was inactive.

Consider `O=C1CCCC(NCCCCCCNC2=C([N+](=O)[O-])C(=O)CCC2)=C1[N+](=O)[O-]`, for which the result was inactive.

In the case of `CC(NCCO)C(=O)C12CC3CC(CC(C3)C1)C2` (configuration not stated), the compound was called inactive.

As to `CN(C)S(=O)(=O)N1CCC(CCCC2CCN(S(=O)(=O)N(C)C)CC2)CC1`, the outcome was inactive.

Turning to `CN1CCN(c2nc(-c3cccnc3)nc3ccccc23)CC1`, the call was inactive.

Consider `C[C@@H]1NC(=O)[C@H](CCC(N)=O)NC(=O)c2cc([N+](=O)[O-])cc(I)c2NCCC[C@@H](C(N)=O)NC1=O`, for which the compound was called inactive.

Consider `O=C(COC(=O)c1cc(=O)[nH]c2ccccc12)Nc1cccc(S(=O)(=O)N2CCOCC2)c1`, for which the outcome was inactive.

As to `CN(Cc1ccccc1)C(=O)c1cccc(N2C(=O)NC3CC2(C)Oc2ccccc23)c1` (configuration not stated), the call was inactive.

In the case of `NC(=O)c1ccc(NC(=O)CSc2nc3ccccc3c(=O)n2CCCN2CCOCC2)cc1`, the result was inactive.

As to `CCCCCCn1c(SCC(=O)Nc2cc(C)on2)nc2ccccc2c1=O`, the result was inactive.

On to `Cc1sc(-c2ccccn2)nc1OC(=O)c1cccc(Cl)c1Cl`, for which the result was inactive.

Regarding `CCCS(=O)(=O)N1CCCC(C(=O)NCCCOC(C)C)C1` (configuration not stated), the outcome was inactive.

For `CC(C)C(=O)Nc1nnc(Sc2ccc(N(C)C)cc2)s1`, the call was inactive.

Turning to `O=S(=O)(c1ccccc1)N1CCN(S(=O)(=O)N2CCCCC2)CC1`, the call was inactive.

With `COc1cc(C(=O)OCC(=O)N2CCCC2)cc(OC)c1OC`, the call was inactive.

Turning to `Cc1ccccc1NC(=O)Cc1nc(COC(=O)Cc2ccccc2F)cs1`, the result was inactive.

With `COc1ccc(S(=O)(=O)NNC(=O)c2sccc2-n2cccc2)cc1`, the compound was called inactive.

`COC(=O)CC1Oc2ccccc2N(Cc2ccccc2)C1=O` (configuration not stated): the result was inactive.

With `CCOC(=O)C1(Cc2ccc(OC)cc2)CCN(C(=O)c2cccc3nccnc23)CC1`, the outcome was inactive.

As for `O=C(Nc1cccc(C(F)(F)F)c1)c1cc(S(=O)(=O)N2CCCCC2)ccc1N1CCOCC1`, the outcome was inactive.

As for `O=C(CN1CCN(S(=O)(=O)c2ccc(F)cc2)CC1)Nc1cc(C(F)(F)F)ccc1Cl`, the call was inactive.

Take `Cc1cccc(Cc2nnc(CCC(=O)N(C)C3CCOC3)o2)c1` (configuration not stated): the compound was classed as inactive.

For `Cc1noc(C)c1COC(=O)c1cccc(S(=O)(=O)N2CCCCCC2)c1`, the outcome was inactive.

Consider `O=C(NCc1cccs1)Nc1cccs1`, for which the call was inactive.

With `c1ccc(CCc2nn3c(C4COc5ccccc5O4)nnc3s2)cc1` (configuration not stated), the compound was called inactive.

On to `CCOc1ccc(N(CC(=O)NCc2ccc(F)cc2)S(=O)(=O)c2c(C)noc2C)cc1`, for which the outcome was inactive.

Take `CCOc1ccc(N(CC(=O)NC2CCCCC2)S(=O)(=O)c2c(C)noc2C)cc1`: the compound was called inactive.

`C=C(C)Cn1c(C)cc(C)c(S(=O)(=O)c2ccccc2C)c1=O`: the result was inactive.

Regarding `C/C(=C\C(=O)c1ccc(Br)cc1)N1CCCCC1`, the compound was called inactive.

For `COc1ccc(NCc2nc3ccccc3n2CCOc2ccccc2)cc1`, the call was inactive.

Consider `NCCOc1ccccc1Cc1ccccc1`, for which the compound was called inactive.

With `COc1cc(Br)c(CNc2cc(C)ccc2C)cc1OC`, the compound was classed as inactive.

Consider `O=c1cc(OCc2ccccc2)cc[nH]1`, for which the result was inactive.

Turning to `COc1ccc(OCC(O)CNc2ccc(Br)cc2)cc1` (configuration not stated), the result was inactive.

As to `O=C(NC(=S)NCCN1CCOCC1)c1ccc(Cl)cc1Cl`, the result was inactive.

On to `CN(C1=C(NC(=O)c2ccc(Cl)cc2)C(=O)c2ccccc2C1=O)c1ccccc1`, for which the outcome was inactive.

Turning to `CC(=O)NCCC(=O)NCc1ccc(F)cc1`, the compound was called inactive.

Regarding `Cc1cccc(N2CCN(C(=O)c3ccncc3)CC2)c1C`, the compound was classed as inactive.

Regarding `CCOc1ccc(S(=O)(=O)N2CC(=O)Nc3ccccc32)cc1C#N`, the compound was classed as inactive.

Take `C=CCc1cc(/C=N\NC(=O)CSc2nnc(CCCc3ccc(OC)c(C)c3)o2)cc(OC)c1O`: the compound was called inactive.

As to `Cc1ccc(Nc2cnn(C34CC5CC(CC(CC(=O)O)(C5)C3)C4)c(=O)c2Cl)cc1C`, the call was inactive.

In the case of `CCOC(=O)CN1C(=O)C(Sc2n[nH]c(-c3ccccc3)n2)CCc2ccccc21` (configuration not stated), the call was inactive.

`NCCC(=O)N1c2ccccc2Sc2ccccc21`: the compound was called inactive.

In the case of `COc1cccc(CNCCc2c[nH]c3ccccc23)c1OCc1ccccc1`, the outcome was inactive.

Regarding `CCOc1cc(CNc2ccc(O)cc2)cc(Br)c1OCc1ccccc1F`, the call was inactive.

For `CCOCC(O)CS(=O)Cc1ccccc1` (configuration not stated), the compound was classed as inactive.

On to `CC(=NNC(=S)SCc1ccccc1)c1ccccn1`, for which the outcome was inactive.

In the case of `Cc1cc(C)n2nc(C(=O)Nc3cccnc3)nc2n1`, the result was inactive.

Take `O=C(Nc1cccnc1)c1sc(Nc2ccccc2F)nc1-c1ccccc1`: the result was inactive.

With `Cc1cc(NC(=O)CSc2nnc(-c3ccoc3C)n2N)no1`, the result was inactive.

As for `CCOC(=O)N1CCN(S(=O)(=O)c2ccc(F)c(C(=O)Nc3cc(C)cc(C)c3)c2)CC1`, the outcome was inactive.

On to `CC(C)OCCCNC(=O)CNC(=O)c1cccs1`, for which the result was inactive.

Consider `COc1ccc(S(=O)(=O)N2CCN(C(=O)c3cc(C)on3)CC2)cc1`, for which the outcome was inactive.

In the case of `Cc1ccc(C(=O)/C=C/c2cc(C#N)n(C)c2C)cc1`, the compound was called inactive.

With `CCOC(=O)c1c(NC(=O)CSc2nncs2)sc(C)c1C`, the result was inactive.

As to `O=C1CCCC2=C1C(O)(C(F)(F)F)C(=O)N2Cc1ccccc1` (configuration not stated), the compound was called inactive.

Take `CCOC(=O)C1=C(C)n2c(s/c(=C/c3cccc([N+](=O)[O-])c3)c2=O)=NC1c1ccc(O)c(OC)c1` (configuration not stated): the outcome was inactive.

With `CCOC(=O)C1(C)NC(c2ccco2)C2C(=O)N(CC)C(=O)C21` (configuration not stated), the result was inactive.

Turning to `CCN(Cc1ccccc1)S(=O)(=O)c1ccc(C(=O)Nc2nnc(C3CC3)o2)cc1`, the outcome was inactive.

Take `COCCNC(=O)COc1ccc(Br)cc1Cl`: the result was inactive.

In the case of `COc1ccc(-c2cc3ccc(OCc4nn[nH]n4)cc3oc2=O)cc1`, the call was inactive.

As to `NC(=O)c1ccc(N2CCN(c3ncc(C(F)(F)F)cc3Cl)CC2)cc1`, the result was inactive.

With `O=C(Cn1cc2c(n1)CCCC2)NCc1cccnc1`, the compound was called inactive.

Turning to `COc1ccc(S(=O)(=O)N2CCC(C(=O)NCCC3=CCCCC3)CC2)cc1C`, the compound was called inactive.

In the case of `O=C(/C=C/c1ccco1)c1cccnc1`, the result was inactive.

Turning to `Clc1ccc(-c2nnc(SCc3ccon3)o2)c(Cl)c1`, the call was inactive.

Regarding `CCOC(=O)c1cccc(NC(=O)CCc2nc(-c3ccc(C)cc3)no2)c1`, the outcome was inactive.

With `CCCOc1ccc(-c2nnn(CC(=O)OCC)n2)cc1`, the compound was called inactive.

Regarding `O=C1c2ccccc2C(=O)N1CCc1csc(-c2ccc(F)cc2)n1`, the outcome was inactive.

With `O=C(O)Cn1c(O)c(C=Nc2ccccc2)sc1=S`, the outcome was inactive.

Consider `Cc1cc(C)c(C)c(S(=O)(=O)N2C(=S)NC(=O)C2C(C)C)c1C` (configuration not stated), for which the compound was called inactive.

Consider `Cc1cc(Oc2ccc(-c3ccccc3)cc2)n2ncnc2n1`, for which the call was inactive.

In the case of `CCn1c(SCC(=O)NCc2ccc3c(c2)OCO3)nnc1-c1cccs1`, the compound was classed as inactive.

In the case of `CCOC(=O)C/C(C)=N\Nc1ccc([N+](=O)[O-])cc1[N+](=O)[O-]`, the result was inactive.

In the case of `CN(C)S(=O)(=O)c1ccc(NC(=O)N2CCN(c3cccc(C(F)(F)F)c3)CC2)cc1`, the outcome was inactive.

As to `O=S(=O)(c1cccc(C(F)(F)F)c1)N1CCN(c2ccccc2)CC1`, the compound was called inactive.

Take `O=C(c1ccc(N2CCN(C3CC(=O)N(c4ccc(F)cc4)C3=O)CC2)cc1)c1cccnc1` (configuration not stated): the result was inactive.

Take `COc1cccc(CNCC(=O)Nc2ccc(N3CCOCC3)cc2)c1`: the compound was called inactive.

Take `C=CCOc1c(Br)cc(CNn2nnnc2N)cc1OCC`: the compound was called inactive.
